Out of some 69,000 compounds screened, about 8,600 (12%) showed an effect of 50% or more. This is one part of a sample in which strong results are shown more often than they occur.

This test deals with Plasmodium berghei. Briefly: Screen against P. berghei liver stage (PbLuc), transformed with Luciferase, at 10uM. The test is classed as functional, HepG2. As to conditions: tested at 10 uM.
Regarding `CN(C)CCN(Cc1ccc(F)cc1)C(=O)c1ccn(C)c(=O)c1`, the INHIBITION came out at 39.1%.

For `COCCN1C[C@H](NC(=O)CCC(F)(F)F)[C@@H](C(C)C)C1`, the INHIBITION turned out to be 30.9%. As for `COCC1CCN(c2ccnc3ccsc23)C1` (stereo unspecified), the INHIBITION came out at 79.5%.

On to `O=C(NC[C@]12COC[C@H]1CN(CC1CCOCC1)C2)c1ccccc1`, for which the INHIBITION was 30.3%. For `O=C(O)c1ccccc1-n1cc(CN2CCC(c3cc[nH]n3)C2)cn1` (stereo unspecified), the INHIBITION stood at 22.17%. On to `O=C(Nc1ccccc1)c1cc2n(n1)CCCN(C(=O)N1CCCC1)C2`, for which the INHIBITION is recorded as 35%. `Cc1nc(-c2cc(Cl)cc3c2OC(CN)C3)c[nH]1` (stereo unspecified): the INHIBITION came to 68.3%.

For the compound `NC(=O)C1CCN(C(=O)c2ccn(-c3ccc(F)cc3)n2)C1` (stereo unspecified), the INHIBITION amounted to 16.1%. With `O=C(Nc1ccccc1)N1CC(C(=O)N2CCCC2)C2(CCOCC2)C1` (stereo unspecified), the INHIBITION came to -9.71%. For the compound `CN(C)C(CNC(=O)NCCS(C)(=O)=O)c1ccco1` (stereo unspecified), the INHIBITION turned out to be -18.3%. With `Cc1nnc(CCNC(=O)[C@H]2CNC[C@@H](C(=O)N3CCCC3)C2)s1` the figure was -5.08%. With `CN(CCS(=O)(=O)c1cc(Cl)ccc1Cl)CC(=O)Nc1cccc(F)c1`, the INHIBITION is 59.4%. With `CCn1c(C2CCN(C(=O)c3cc(CC(C)C)on3)CC2)nn(C)c1=O` the figure was 21.8%.

On to `c1ccc(CN2CCOC3CNCC[C@H]32)cc1` (stereo partly specified), for which the INHIBITION is 55.5%. Regarding `CN(Cc1ccc(F)cc1)C(=O)NCC1(N2CCOCC2)CCSC1` (stereo unspecified), the INHIBITION was 36.8%.

Consider `O=C(NCCN1CCOCC1)c1cc(COc2ccccc2F)[nH]n1`, for which the INHIBITION is on record as 63.7%. As to `COCC(=O)N1CCC(c2cc(N(C)C)cc(C)n2)CC1`, the INHIBITION was 44.3%. Take `CC(C)N(C)C(=O)C1=NOC2(CCN(C(=O)c3cccn3C)C2)C1` (stereo unspecified): the INHIBITION is listed as 13.3%.

For the compound `CC(=O)N1CC[C@H]2OCC[C@@H](C(=O)NCc3ccco3)[C@H]2C1`, the INHIBITION is recorded as 35.7%. Consider `c1coc(-c2nnc(CN(Cc3cccs3)CC3CCCO3)o2)c1` (stereo unspecified), for which the INHIBITION was 16.6%. On to `Cc1[nH]c(=O)[nH]c(=O)c1CC(=O)N1CCCN(CC2CC2)C(C(C)C)C1` (stereo unspecified), for which the INHIBITION is reported as -69.3%. As for `CCc1ccc(C(=O)N2CCC(c3nncn3CC)CC2)cc1`, the INHIBITION is on record as -3.16%.

In the case of `CCC(CNC(=O)c1ccc(C(N)=O)cc1)Oc1cccc(F)c1` (stereo unspecified), the INHIBITION came to 33.2%. As for `COc1cc2c(cc1CN1CCc3sccc3C1C)OCCO2` (stereo unspecified), the INHIBITION is listed as 40.6%. For the compound `CCN(CC1COc2ccccc2O1)C(=O)CCn1cncn1` (stereo unspecified), the INHIBITION came to -4.4%. The same measure for `c1coc(CN2C[C@@H]3CN(Cc4ccoc4)CCO[C@@H]3C2)c1`: 24.6%; for `Cc1ccc(CN2CCC3(CC2)C(=O)N(CC(C)C)CCN3C)s1`: -31.9%; for `COCC(=O)N1CC(C(=O)NCC2CC2)C2(CCOCC2)C1` (stereo unspecified): 15.8%.

As for `CS(=O)(=O)N1CC(=O)N(CCCc2ccccc2)CC(O)C1` (stereo unspecified), the INHIBITION was 42.7%. With `CCc1nn(C)c(Cl)c1CN1C[C@@H](NC(=O)N(C)C)[C@H](C(C)C)C1` the figure was 59.7%; with `Cc1ccccc1S(=O)(=O)N[C@@H]1CC[C@@H](N2CCNC(=O)C2)[C@@H]1O`, 6.65%. For the compound `CC(C)OCCC(=O)NCC(O)c1c(Cl)cccc1Cl` (stereo unspecified), the INHIBITION is listed as 17.8%.

On to `Cc1cn2nc(N3CCCN(Cc4noc(C)n4)CC3)sc2n1`, for which the INHIBITION worked out at -9.14%. As for `Cn1ccc(C2CCCCN2C(=O)c2cccc(-n3cccn3)c2)n1` (stereo unspecified), the INHIBITION worked out at 56.1%. The same measure for `CC(=O)Cn1ncc(N2CCOCC2)cc1=O`: -10.5%. In the case of `CCn1nc(C)c(CN(C)S(=O)(=O)c2cnn(C)c2)c1C`, the INHIBITION is on record as 6.83%. For the compound `CCc1nc(CCNC(=O)Nc2ccc(C(=O)NC)cc2)cs1`, the INHIBITION was 57.7%. On to `CCc1nc(CN2CCCC(NCc3nc4ccccc4o3)C2)no1` (stereo unspecified), for which the INHIBITION amounted to -21.7%. On to `Cn1ccnc1CN1CCC2(CC1)CN(Cc1cccnc1)C(=O)CO2`, for which the INHIBITION worked out at 57.4%. Take `COCCn1ccc2cc(NC(C)=O)ccc21`: the INHIBITION is reported as 18.2%. In the case of `CC(=O)Nc1ncc(S(=O)(=O)Nc2ccccc2)s1`, the INHIBITION is on record as 40.8%.

For `Cc1noc(CCCc2nc(C3CCOC3)no2)n1` (stereo unspecified), the INHIBITION was 5.87%.

As to `O=C(NCCC1CCCCO1)c1cc(COc2ccccc2F)[nH]n1` (stereo unspecified), the INHIBITION is 25.4%.

In the case of `CCn1nc(C)c2c1cnn2CCNS(=O)(=O)Cc1ccccc1`, the INHIBITION is reported as 47.4%.

Take `NC1CCC(n2cc(C(=O)NC3COc4ccccc43)nn2)CC1` (stereo unspecified): the INHIBITION is listed as -28%. As for `CC(C)Cn1cncc1-c1nc2c([nH]1)CC(C)(C)CNC2=O`, the INHIBITION is -109%.

Turning to `CCOCC1CN(S(=O)(=O)c2ccccc2)Cc2nccn2C1` (stereo unspecified), the INHIBITION is reported as 34%. With `CN(C)CCO[C@H]1CN(C(=O)c2cccs2)[C@@H]2COC[C@H]12` the figure was -19.1%; with `Cc1ocnc1C(=O)N(C)[C@@H]1CC[C@@H](Oc2ccccc2)[C@@H]1O`, 16.2%; with `Cc1nc(C)c(C(=O)N2CCCC(C(=O)c3nccn3C)C2)s1` (stereo unspecified), 36.6%. For the compound `Cn1ccc(C(=O)N2C[C@@H]3CN(CC4CC4)CCO[C@@H]3C2)n1`, the INHIBITION is 27.5%.

As to `CNC(=O)NC(=O)CCSc1ccccc1Cl`, the INHIBITION was 41.8%.

Regarding `O=C(Nc1nc(-c2ccccc2)ns1)N1CCC(CO)CC1`, the INHIBITION came out at -95.1%. With `Cc1cccc(C2(O)CCN(C(=O)c3ccccn3)CC2)c1C` the figure was 57.8%; with `CC(=O)N(C)Cc1cccc(NC(=O)N(C)Cc2nccs2)c1`, -49.3%. As to `Cc1noc(C2CCCN(C(=O)c3scnc3Cl)C2)n1` (stereo unspecified), the INHIBITION was determined as 74.2%.

Source of the values: ChEMBL document CHEMBL4513216, “Probing the Open Global Health Chemical Diversity Library for Multistage-Active Starting Points for Next-Generation Antimalarials” (ACS Infect Dis, 2020).
